Molecules are shown by their SMILES. The whole screen tested about 290,000 compounds, of which about 11,000 (3.8%) were called active.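 The calls were made as follows: active = mean replicate inhibition above about 79%, with every replicate also reaching it (limit read from the data); inconclusive = only one of the two criteria met; inactive = mean below limit and not every replicate reaching it.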 Shown is part of a subset that was picked to be rich in actives.

FAD-linked sulfhydryl oxidase ALR (Homo sapiens), sequence (P55789 whole entry, looked up): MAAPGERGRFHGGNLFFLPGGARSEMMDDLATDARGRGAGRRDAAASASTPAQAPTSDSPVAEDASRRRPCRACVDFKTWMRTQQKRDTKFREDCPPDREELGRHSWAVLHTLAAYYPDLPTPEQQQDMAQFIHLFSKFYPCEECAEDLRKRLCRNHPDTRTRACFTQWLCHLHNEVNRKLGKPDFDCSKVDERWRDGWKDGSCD

This experiment has as its target FAD-linked sulfhydryl oxidase ALR (Homo sapiens) (UniProt P55789). The experiment in a line: inhibitors of human ALR sulfhydryl oxidase, primary screen, biochemical, H2O2 detection, HRP-luminol luminescence, single point (AID 485317). The following applies: purified ALR, DTT oxidation, active compounds read high, concentration not given here.
Consider `COc1ncnc2c1N=C1CC(C)(C)CC(N)=C1S2`, for which the inhibition was 99% (active).

Turning to `COCC(=O)N=Nc1c(O)[nH]c2ccccc12`, the inhibition is -3.07% (inactive).

Turning to `CCCc1nc2ccccc2c(=O)n1/N=C/c1ccc(O)c(O)c1`, the inhibition was 98.6% (active).

As for `CCn1nc(C(=O)NNS(=O)(=O)c2cc(/C=C/C(=O)O)cc(OC)c2OC)c2ccccc2c1=O`, the inhibition was 4% (inactive).

Turning to `CCOC(=O)N1CCN(C(=O)c2cc3c(-c4ccc(Cl)cc4)nn(C)c3s2)CC1`, the inhibition was 72.2% (inactive).

Turning to `Oc1c(C(c2cccs2)N2CCN(c3ccc(F)cc3)CC2)sc2ncnn12` (configuration not stated), the inhibition is 95.5% (active).

Regarding `C[C@]12CC[C@H](O)CC1=CCC1C2CC[C@@]2(C)C1CC[C@@H]2NC(=O)CCC(=O)O` (some centres not stated), the inhibition is -3.02% (inactive).

Take `COc1ccc(COC(=O)N/N=C(\C)CC(=O)Nc2ccc(Cl)cc2)cc1`: the inhibition was -4.07% (inactive).

Consider `CC(C)Oc1ccccc1C(=O)NC(CO)C(=O)O` (configuration not stated), for which the inhibition was 2.33% (inactive).

In the case of `O=C(Nc1sc2c(c1C(=O)O)CCC2)c1ccccc1F`, the inhibition is 98.3% (active).

For `O=C(Nc1ccccc1)Nc1ccccc1C(=O)NCc1ccco1`, the inhibition is -2.76% (inactive).

`Cc1ccc(CSCC(N)C(=O)O)cc1` (configuration not stated): the inhibition is 99.1% (active).

Turning to `COc1ccc(-c2csc(NC3OC(=O)c4ccccc43)n2)cc1` (configuration not stated), the inhibition is 22.4% (inactive).

Regarding `CCN(C(=O)CSc1nc2ccccc2n1CC)C1CCS(=O)(=O)C1` (configuration not stated), the inhibition is 9.23% (inactive).

`CCN(CC(=O)Nc1ccccc1C(F)(F)F)C(=O)C1CCN(C(=O)Nc2ccccc2)CC1`: the inhibition was 8.41% (inactive).

Consider `COc1ccc(-c2n[nH]c(C)c2-c2ccccc2OC)c(O)c1`, for which the inhibition is 94.9% (active).

For the molecule `CC(NC(=O)COC(=O)CCC(=O)c1ccc(Cl)cc1)c1ccccc1` (configuration not stated), the inhibition was -2.75% (inactive).

Turning to `O=C(CNC(=O)C1COc2ccccc2O1)N/N=C/c1cc(Br)c(O)c(Br)c1` (configuration not stated), the inhibition was 66.1% (inactive).

Take `CN(C(=O)COC(=O)Cc1ccccc1[N+](=O)[O-])C1CCS(=O)(=O)C1` (configuration not stated): the inhibition was -19.5% (inactive).

In the case of `COc1ccc(NS(=O)(=O)c2ccc(NC(C)=O)cc2)cc1OC`, the inhibition is -18.8% (inactive).

Turning to `COc1ccc(Cl)cc1C(=O)OCC(=O)NCc1cccs1`, the inhibition is -0.428% (inactive).

Consider `O=C(CSc1nc2ccc(Nc3nc(N4CCOCC4)nc(N4CCOCC4)n3)cc2s1)NCc1ccco1`, for which the inhibition was 98.7% (active).

Consider `CCNc1nc(N)nc(-c2cc(Cl)ccc2OC)n1`, for which the inhibition was 4.24% (inactive).

On to `COc1cc2c(cc1/C=C1/NC(=O)N(c3ccccc3)C1=O)OCO2`, for which the inhibition was -7.41% (inactive).

`CCOc1ccc(NC(=O)CN(C)C(=O)c2c(C)noc2C)cc1OCC`: the inhibition was -5.01% (inactive).

For `Cc1nn(CC(=O)NCC2CCCO2)c(=O)c2cc3ccccc3n12` (configuration not stated), the inhibition is -2.19% (inactive).

With `O=c1cc(CO)oc(C(Nc2cccc(C(F)(F)F)c2)c2ccccn2)c1O` (configuration not stated), the inhibition is 52.2% (inactive).

Take `Cc1nc2c(c(C)nn2-c2ccccc2)c(C)c1C`: the inhibition is -7.19% (inactive).

In the case of `COc1ccc(-c2cc(C(F)(F)F)nc(SCCC(=O)NCc3ccco3)n2)cc1`, the inhibition is 96.7% (active).

For the molecule `Cc1ccc(-c2csc(-c3cc(C)on3)n2)cc1`, the inhibition was -0.833% (inactive).

As to `O=C(CSc1n[nH]c(-c2cccnc2)n1)Nc1ccc(Cl)cc1`, the inhibition was 5.84% (inactive).

On to `Cc1cccc(N(CC(O)CN(C)C)S(=O)(=O)c2ccccc2)c1` (configuration not stated), for which the inhibition was -4.54% (inactive).

As for `COc1ccc(N2CCN(C(CNS(=O)(=O)c3ccc(C)cc3)c3ccccc3)CC2)cc1` (configuration not stated), the inhibition is -0.191% (inactive).

For `C(=C\c1ccccc1)/CSc1nnc(-c2cccnc2)n1Cc1ccco1`, the inhibition was 87.9% (active).

On to `COc1ccc(CNC(=O)COC(=O)c2ccc(C)c(S(=O)(=O)N3CCOCC3)c2)cc1OC`, for which the inhibition is -7.49% (inactive).

In the case of `CC(C)Cn1c(SCC(=O)Nc2ccc(Cl)cc2F)nc(O)cc1=O`, the inhibition is 98.5% (active).

Consider `CC1(C)CC(=O)c2ccc(O)cc2O1`, for which the inhibition was 0.168% (inactive).

On to `COc1ccccc1-c1sc2ccccc2c1-c1ccc(Br)nc1`, for which the inhibition was -3.77% (inactive).

For `CN(C)C(=O)N=NC(=O)N(C)C`, the inhibition was -21.7% (inactive).

As to `CC1(C)CC(=O)C(CC(=O)N2CCC(Cc3ccccc3)CC2)C(=O)C1`, the inhibition was 2.75% (inactive).

For `O=C(Nc1cc(S(=O)(=O)Nc2ccc(Cl)cc2)ccc1O)c1ccc(F)cc1F`, the inhibition was -4.12% (inactive).

Regarding `CCOC(=O)c1sc(NC(=O)CSc2nc(O)c(Cc3ccccc3)c(=O)[nH]2)nc1C`, the inhibition was 98.6% (active).

Take `Cc1ccc(NC(=O)COC(=O)C2CC2)cc1S(=O)(=O)N1CCOCC1`: the inhibition was 3.43% (inactive).

Take `COc1ccc(S(=O)(=O)Nc2cc(C)on2)cc1NC(C)=O`: the inhibition was -7.72% (inactive).

As for `Nc1nc(SCC(=O)NN(c2ccccc2)c2ccccc2)n[nH]1`, the inhibition was 87.6% (active).

As for `Cn1c(CC(=O)NNC(=O)c2ccccc2F)nc2ccccc21`, the inhibition is -4.08% (inactive).

Consider `COc1ccc(-c2cc3ncccc3cn2)cc1`, for which the inhibition is 23.1% (inactive).

Turning to `CCOC(=O)c1cc(C#N)c(N2CCCCC2)nc1-c1ccccc1`, the inhibition was 6.36% (inactive).

Regarding `Cc1oc2c(C)c3oc(=O)c(CC(=O)N[C@@H](CC(C)C)C(=O)N[C@@H](Cc4ccccc4)C(=O)O)c(C)c3cc2c1C`, the inhibition was 40.1% (inactive).

Take `Cc1ccc(NNC(=O)c2cccs2)cc1Cl`: the inhibition is 2.62% (inactive).

Turning to `CCOC(=O)COc1cc(O)c2c(=O)cc(-c3ccccc3)oc2c1`, the inhibition is -2.55% (inactive).

For `CSc1nsc(SCC(=O)Nc2cc(C(=O)O)ccc2C)n1`, the inhibition is 8.91% (inactive).

As for `Cc1cccc(-n2cnc(C(=O)NNC(=S)Nc3ccccc3)c2)n1`, the inhibition was 47.8% (inactive).

As for `CN1CCN(C(=O)c2ccc(-c3ccc(Br)cc3)o2)CC1`, the inhibition was 6.66% (inactive).

As to `N#Cc1nc(-c2cccc3ccccc23)oc1N`, the inhibition is 0.469% (inactive).

Take `COc1ccc(S(=O)(=O)N2CCCCCC2)cc1C(=O)N(C)Cc1cccc(OC)c1OC`: the inhibition is -1.21% (inactive).

Consider `CC1(C)CC(=O)C=C(c2ccc3ncccc3c2)C1`, for which the inhibition was -1.35% (inactive).

The values above are taken from PubChem BioAssay AID485317 (Broad Institute, 2010).
